According to the supplement of paper PMC11732987, “Enantioselective OTUD7B fragment discovery through chemoproteomics screening and high-throughput optimisation” (Communications Chemistry, 2025):
A number with no mark means an inactive call.

Assays:
Experiment in all cases: log2 ratio of Biotin-Ahx-Ub-VS probe labelling (fragment/DMSO); higher = less target engagement (more negative = stronger competition), active = hit call of the paper (q ≤ 0.05, log2 ratio ≤ -1)
Details in all cases: compound concentration: 200 uM; treatment time: 3 h
OTUD6B = target: T1, OTUD6B (UniProt Q8N6M0)
T1 sequence (whole entry): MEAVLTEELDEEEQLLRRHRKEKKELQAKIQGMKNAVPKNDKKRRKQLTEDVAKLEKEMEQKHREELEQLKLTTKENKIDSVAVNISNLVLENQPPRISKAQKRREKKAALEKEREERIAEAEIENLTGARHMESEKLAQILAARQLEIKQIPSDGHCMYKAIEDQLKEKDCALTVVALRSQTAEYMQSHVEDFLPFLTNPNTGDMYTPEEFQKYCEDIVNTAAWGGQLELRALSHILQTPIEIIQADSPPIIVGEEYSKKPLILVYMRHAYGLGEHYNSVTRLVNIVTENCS
How it was run: (§1)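 Fragment (200 µM) or vehicle was incubated for 3 h with triplicate HEK293T lysate samples of 495 µg, which were then treated with Biotin-Ahx-Ub-VS at 0.5 µM final for 1 h. Labelled DUBs were enriched on NeutrAvidin, digested with LysC and trypsin, and analysed by diaPASEF LC-MS/MS. Values are average log2 fragment/vehicle ratios from an unpaired t-test on global-median-normalised Spectronaut label-free quantities, using proteins with ≥2 unique peptides.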

OTUD7B = target: T2, OTUD7B (UniProt Q6GQQ9)
T2 sequence (whole entry): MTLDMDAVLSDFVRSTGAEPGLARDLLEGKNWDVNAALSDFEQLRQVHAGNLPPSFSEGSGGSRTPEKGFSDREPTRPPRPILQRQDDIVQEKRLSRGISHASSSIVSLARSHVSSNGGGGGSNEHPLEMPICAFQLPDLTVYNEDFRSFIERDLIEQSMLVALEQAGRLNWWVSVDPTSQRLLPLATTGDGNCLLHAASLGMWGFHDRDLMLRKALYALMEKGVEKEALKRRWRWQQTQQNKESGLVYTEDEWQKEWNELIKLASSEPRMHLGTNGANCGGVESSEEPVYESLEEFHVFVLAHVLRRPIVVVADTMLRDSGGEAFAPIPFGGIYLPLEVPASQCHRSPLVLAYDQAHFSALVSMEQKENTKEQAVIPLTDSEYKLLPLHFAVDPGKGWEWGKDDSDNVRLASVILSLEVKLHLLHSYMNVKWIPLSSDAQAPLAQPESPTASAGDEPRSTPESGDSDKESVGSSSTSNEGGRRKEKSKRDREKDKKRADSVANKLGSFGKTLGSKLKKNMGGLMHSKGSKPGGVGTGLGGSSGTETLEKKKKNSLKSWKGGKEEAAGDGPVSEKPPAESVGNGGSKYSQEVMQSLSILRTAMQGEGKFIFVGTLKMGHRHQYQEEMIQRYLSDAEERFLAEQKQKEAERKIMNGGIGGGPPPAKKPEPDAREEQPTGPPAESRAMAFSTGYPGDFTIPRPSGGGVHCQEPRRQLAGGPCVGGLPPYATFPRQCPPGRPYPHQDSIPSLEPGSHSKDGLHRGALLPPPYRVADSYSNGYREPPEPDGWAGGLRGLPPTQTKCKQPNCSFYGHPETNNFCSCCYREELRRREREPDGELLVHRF
How it was run: as §1

PRPF8 = PRPF8 (UniProt Q6P2Q9)
How it was run: as §1

PSMD7 = target: T3, PSMD7 (UniProt P51665)
T3 sequence (whole entry): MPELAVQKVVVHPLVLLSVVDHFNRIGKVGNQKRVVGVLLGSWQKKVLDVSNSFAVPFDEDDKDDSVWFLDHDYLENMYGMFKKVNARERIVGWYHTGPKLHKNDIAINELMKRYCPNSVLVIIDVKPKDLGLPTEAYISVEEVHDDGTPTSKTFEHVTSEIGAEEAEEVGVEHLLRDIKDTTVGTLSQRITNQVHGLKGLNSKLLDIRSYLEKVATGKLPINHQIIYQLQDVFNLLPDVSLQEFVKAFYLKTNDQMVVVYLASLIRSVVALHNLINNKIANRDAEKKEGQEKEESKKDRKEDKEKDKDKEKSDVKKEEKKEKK
How it was run: as §1

UCHL1 = UCHL1 (UniProt P09936)
Chain of UCHL1 (P09936 whole entry, looked up): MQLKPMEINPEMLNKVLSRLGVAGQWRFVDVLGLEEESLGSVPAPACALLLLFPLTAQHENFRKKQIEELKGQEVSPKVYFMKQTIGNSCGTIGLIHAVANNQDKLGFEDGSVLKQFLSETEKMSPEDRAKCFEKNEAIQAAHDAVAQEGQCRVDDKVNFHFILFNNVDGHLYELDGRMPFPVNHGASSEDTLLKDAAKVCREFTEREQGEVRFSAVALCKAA
How it was run: as §1

UCHL3 = target: T4, UCHL3 (UniProt P15374)
T4 sequence (whole entry): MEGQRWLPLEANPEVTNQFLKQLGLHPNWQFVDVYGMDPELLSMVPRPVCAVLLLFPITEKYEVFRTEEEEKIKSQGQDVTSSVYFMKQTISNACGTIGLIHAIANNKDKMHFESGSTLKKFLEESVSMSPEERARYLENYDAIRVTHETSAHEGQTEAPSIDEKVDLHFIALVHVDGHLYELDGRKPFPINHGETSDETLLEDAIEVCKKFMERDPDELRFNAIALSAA
How it was run: as §1

UCHL5 = target: T5, UCHL5 (UniProt Q9Y5K5)
T5 sequence (whole entry): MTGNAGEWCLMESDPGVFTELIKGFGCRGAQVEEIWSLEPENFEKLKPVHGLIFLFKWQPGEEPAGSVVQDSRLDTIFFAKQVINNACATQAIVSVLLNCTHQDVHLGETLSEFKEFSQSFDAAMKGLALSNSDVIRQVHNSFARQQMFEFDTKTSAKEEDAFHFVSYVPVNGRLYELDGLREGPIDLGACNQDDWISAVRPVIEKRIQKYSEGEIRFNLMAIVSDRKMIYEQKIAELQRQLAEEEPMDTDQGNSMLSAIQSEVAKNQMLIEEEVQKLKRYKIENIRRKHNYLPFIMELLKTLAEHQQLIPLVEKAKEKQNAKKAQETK
How it was run: as §1

USP10 = USP10 (UniProt Q14694)
Chain of USP10 (Q14694 whole entry): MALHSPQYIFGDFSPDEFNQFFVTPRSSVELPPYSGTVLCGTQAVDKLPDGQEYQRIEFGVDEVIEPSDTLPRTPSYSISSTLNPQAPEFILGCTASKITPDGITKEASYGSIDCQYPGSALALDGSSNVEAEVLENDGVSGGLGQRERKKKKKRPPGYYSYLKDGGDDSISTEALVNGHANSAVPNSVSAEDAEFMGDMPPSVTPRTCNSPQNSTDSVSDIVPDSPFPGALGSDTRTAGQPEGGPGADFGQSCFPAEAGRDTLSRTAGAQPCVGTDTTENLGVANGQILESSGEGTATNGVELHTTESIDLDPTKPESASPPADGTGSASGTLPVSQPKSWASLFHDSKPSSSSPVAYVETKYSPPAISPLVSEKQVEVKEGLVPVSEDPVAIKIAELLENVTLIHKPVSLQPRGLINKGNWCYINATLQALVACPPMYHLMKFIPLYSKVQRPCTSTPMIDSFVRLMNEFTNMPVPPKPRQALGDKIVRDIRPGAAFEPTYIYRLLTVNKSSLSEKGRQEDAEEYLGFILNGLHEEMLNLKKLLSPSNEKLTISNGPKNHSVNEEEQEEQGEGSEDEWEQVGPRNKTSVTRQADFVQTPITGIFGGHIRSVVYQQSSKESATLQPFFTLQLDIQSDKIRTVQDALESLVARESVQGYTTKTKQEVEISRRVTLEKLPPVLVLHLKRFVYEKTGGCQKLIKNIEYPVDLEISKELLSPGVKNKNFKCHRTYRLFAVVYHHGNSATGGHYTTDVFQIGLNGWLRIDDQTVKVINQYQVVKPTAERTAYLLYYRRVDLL
How it was run: as §1

USP15 = target: T6, USP15 (UniProt Q9Y4E8)
T6 sequence (whole entry): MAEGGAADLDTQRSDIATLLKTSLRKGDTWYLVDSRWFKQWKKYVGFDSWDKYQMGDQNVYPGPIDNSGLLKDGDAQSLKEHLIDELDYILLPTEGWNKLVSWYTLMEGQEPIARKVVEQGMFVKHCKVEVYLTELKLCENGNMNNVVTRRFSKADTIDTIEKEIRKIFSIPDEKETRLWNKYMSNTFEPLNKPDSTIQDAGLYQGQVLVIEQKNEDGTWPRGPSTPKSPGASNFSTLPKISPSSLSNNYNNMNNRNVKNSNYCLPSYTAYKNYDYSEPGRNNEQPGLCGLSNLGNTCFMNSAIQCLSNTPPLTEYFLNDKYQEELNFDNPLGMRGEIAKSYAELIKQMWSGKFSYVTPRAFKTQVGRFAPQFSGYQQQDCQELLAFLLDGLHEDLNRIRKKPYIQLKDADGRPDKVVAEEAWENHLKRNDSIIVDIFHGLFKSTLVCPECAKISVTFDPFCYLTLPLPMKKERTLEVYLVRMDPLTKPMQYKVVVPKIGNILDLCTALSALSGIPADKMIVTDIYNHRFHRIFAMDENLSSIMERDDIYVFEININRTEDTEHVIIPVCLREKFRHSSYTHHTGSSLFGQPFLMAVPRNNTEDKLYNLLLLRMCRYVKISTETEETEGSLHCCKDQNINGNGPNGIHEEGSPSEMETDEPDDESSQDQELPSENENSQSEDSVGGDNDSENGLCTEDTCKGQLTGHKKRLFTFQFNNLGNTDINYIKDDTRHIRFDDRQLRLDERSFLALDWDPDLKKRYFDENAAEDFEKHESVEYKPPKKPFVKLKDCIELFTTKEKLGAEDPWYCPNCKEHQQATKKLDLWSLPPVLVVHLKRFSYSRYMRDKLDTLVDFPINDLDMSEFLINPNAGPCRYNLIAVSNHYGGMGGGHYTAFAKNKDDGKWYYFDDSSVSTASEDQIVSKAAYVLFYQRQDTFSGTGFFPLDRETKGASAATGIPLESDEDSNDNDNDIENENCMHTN
How it was run: as §1

USP16 = USP16 (UniProt Q9Y5T5)
Chain of USP16 (Q9Y5T5 whole entry, looked up): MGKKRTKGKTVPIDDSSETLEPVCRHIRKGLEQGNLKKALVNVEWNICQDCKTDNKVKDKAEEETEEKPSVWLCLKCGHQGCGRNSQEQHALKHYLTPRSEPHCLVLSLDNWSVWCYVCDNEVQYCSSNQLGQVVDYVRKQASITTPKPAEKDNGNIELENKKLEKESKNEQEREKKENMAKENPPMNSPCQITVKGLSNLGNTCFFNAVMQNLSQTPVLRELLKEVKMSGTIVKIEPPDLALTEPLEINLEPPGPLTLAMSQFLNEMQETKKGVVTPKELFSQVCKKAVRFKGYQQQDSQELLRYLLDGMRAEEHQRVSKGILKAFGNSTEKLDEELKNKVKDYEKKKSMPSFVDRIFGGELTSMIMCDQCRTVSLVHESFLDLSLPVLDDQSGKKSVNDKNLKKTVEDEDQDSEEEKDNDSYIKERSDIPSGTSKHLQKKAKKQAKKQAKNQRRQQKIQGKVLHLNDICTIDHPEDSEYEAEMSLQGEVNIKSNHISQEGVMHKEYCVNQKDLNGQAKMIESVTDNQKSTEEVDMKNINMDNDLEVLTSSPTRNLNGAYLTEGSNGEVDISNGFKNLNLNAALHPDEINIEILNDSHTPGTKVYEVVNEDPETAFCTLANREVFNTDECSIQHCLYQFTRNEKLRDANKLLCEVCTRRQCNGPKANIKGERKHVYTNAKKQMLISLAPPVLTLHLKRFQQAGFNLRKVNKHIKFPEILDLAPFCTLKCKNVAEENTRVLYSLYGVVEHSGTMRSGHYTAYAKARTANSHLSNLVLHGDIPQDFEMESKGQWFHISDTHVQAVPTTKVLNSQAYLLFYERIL
How it was run: as §1

In the case of `O=C(CCl)NCCc1ccc2c(c1)OCCO2`, the “log2 ratio of Biotin-Ahx-Ub-VS probe labelling” value (from here on “log2 ratio”) (OTUD6B) is reported as -0.218, the “log2 ratio” value (OTUD7B) is reported as -0.434 and the “log2 ratio” value (PRPF8) is reported as 0.0207. The “log2 ratio” value (PSMD7) was -0.153, the “log2 ratio” value (UCHL1) was -1.2 (active) and the “log2 ratio” value (UCHL3) was -0.0656. For the same compound, the “log2 ratio” value (UCHL5) was -0.156, the “log2 ratio” value (USP10) was -0.3 and the “log2 ratio” value (USP15) was -0.184. For the same compound, the “log2 ratio” value (USP16) was 0.248.
